Data taken from PubChem BioAssay (NCI).
This is part of a sample that, as a whole, favours compounds with a hit. Of some 79,000 tested, about 15% had one in any assay. Unmarked numbers belong to inactive results. Activity calls are given as the source filed them. No stated cut-off is given here; in the data, active means growth inhibition above about 70%; inactive means the rest.

Legend:
[1] = NCI Yeast Anticancer Drug Screen. Data for the rad50 strain (AID 155);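 further: 0% = growth of vehicle-only cultures of the same strain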; conditions: S. cerevisiae rad50 strain growth inhibition, hits give high values
How it was run: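 DNA repair mutant yeast, compound exposure, growth read-out; inhibition is taken relative to vehicle.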

[2] = NCI Yeast Anticancer Drug Screen. Data for the mec2-1 strain (AID 157); conditions: S. cerevisiae mec2-1 strain, hits give high values
How it was run: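 Yeast mec2-1 mutant treated with compound. Readout: growth inhibition vs vehicle controls.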

[3] = NCI Yeast Anticancer Drug Screen. Data for the sgs1 mgt1 strain (AID 161);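 further: 0% = growth of cultures given vehicle only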; conditions: S. cerevisiae sgs1 mgt1 strain, hits give high values
How it was run: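 Genetically altered yeast, compound exposure, growth inhibition relative to vehicle.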

[4] = NCI Yeast Anticancer Drug Screen. Data for the cln2 rad14 strain (AID 165);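 further: 0% = growth equal to vehicle treated cultures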; conditions: S. cerevisiae cln2 rad14 strain, hits give high values
How it was run: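 cln2 rad14 yeast strain; compound exposure; growth inhibition read vs vehicle controls.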

[5] = NCI Yeast Anticancer Drug Screen. Data for the bub3 strain (AID 167); conditions: S. cerevisiae bub3 mutant strain, hits give high values
How it was run: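 In this screen, a yeast mutant lacking normal mitotic checkpoint function is challenged with compound. Relative growth versus vehicle gives the inhibition value.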

[6] = NCI Yeast Anticancer Drug Screen. Data for the mlh1 rad18 strain (AID 175); conditions: S. cerevisiae mlh1 rad18 strain growth inhibition, hits give high values
How it was run: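 Yeast w/ defined DNA-repair lesions; compound exposure; growth vs vehicle controls → % inhibition.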

[7] = at 5.0 µM (retest, dose inferred, filed as 0.5)
[8] = at 50.0 µM (retest, dose inferred, filed as 5.0)

Compound: Cn1c(-c2ccc(/C=N/NC(N)=NCCCCCCN=C(N)N/N=C/c3ccc(-c4c[n+]5ccccc5n4C)cc3)cc2)c[n+]2ccccc12
- growth inhibition [1, 7]: 97% (active)
- growth inhibition [1, 8]: 98% (active)
- growth inhibition ([1]; at 50.0 µM): 98.2% (active)
- growth inhibition [2, 7]: 97% (active)
- growth inhibition [2, 8]: 98% (active)
- growth inhibition ([2]; at 50.0 µM): 96.8% (active)
- growth inhibition [3, 7]: 97% (active)
- growth inhibition [3, 8]: 98% (active)
- growth inhibition ([3]; at 50.0 µM): 97.2% (active)
- growth inhibition [4, 7]: 95% (active)
- growth inhibition [4, 8]: 98% (active)
- growth inhibition ([4]; at 50.0 µM): 89.3% (active)
- growth inhibition [5, 7]: 97% (active)
- growth inhibition [5, 8]: 99% (active)
- growth inhibition ([5]; at 50.0 µM): 97.3% (active)
- growth inhibition [6, 7]: 97% (active)
- growth inhibition [6, 8]: 98% (active)
- growth inhibition ([6]; at 50.0 µM): 97.7% (active)

Compound: c1ccc2c(c1)C[n+]1ccc3ccccc3c1-c1c3ccccc3cc[n+]1C2
- growth inhibition [1, 7]: 8%
- growth inhibition [1, 8]: 28%
- growth inhibition ([1]; at 50.0 µM): 64.2%
- growth inhibition [2, 7]: 6%
- growth inhibition [2, 8]: 20%
- growth inhibition ([2]; at 50.0 µM): 13.4%
- growth inhibition [3, 7]: 11%
- growth inhibition [3, 8]: 40%
- growth inhibition ([3]; at 50.0 µM): 69.8%
- growth inhibition [4, 7]: 1%
- growth inhibition [4, 8]: 18%
- growth inhibition ([4]; at 50.0 µM): 53%
- growth inhibition [5, 7]: -2%
- growth inhibition [5, 8]: 4%
- growth inhibition ([5]; at 50.0 µM): 7.85%
- growth inhibition [6, 7]: 7%
- growth inhibition [6, 8]: 21%
- growth inhibition ([6]; at 50.0 µM): 65.8%

Compound: c1ccc(N=C2c3ccsc3C(=Nc3ccccc3)c3ccsc32)cc1
- growth inhibition [1, 7]: 25%
- growth inhibition [1, 8]: 98% (active)
- growth inhibition ([1]; at 50.0 µM): 80% (active)
- growth inhibition [2, 7]: 22%
- growth inhibition [2, 8]: 98% (active)
- growth inhibition ([2]; at 50.0 µM): 75.5% (active)
- growth inhibition [3, 7]: 21%
- growth inhibition [3, 8]: 93% (active)
- growth inhibition ([3]; at 50.0 µM): 81.7% (active)
- growth inhibition [4, 7]: 5%
- growth inhibition [4, 8]: 53%
- growth inhibition ([4]; at 50.0 µM): 84.5% (active)
- growth inhibition [5, 7]: 51%
- growth inhibition [5, 8]: 97% (active)
- growth inhibition ([5]; at 50.0 µM): 81.6% (active)
- growth inhibition [6, 7]: 29%
- growth inhibition [6, 8]: 97% (active)
- growth inhibition ([6]; at 50.0 µM): 85.6% (active)

Compound: COC(=O)c1nc(=S)[nH]c(C(=O)OC)c1C(=O)c1ccc2ccccc2c1
- growth inhibition [1, 7]: 26%
- growth inhibition [1, 8]: 96% (active)
- growth inhibition ([1]; at 50.0 µM): 94.5% (active)
- growth inhibition [2, 7]: 9%
- growth inhibition [2, 8]: 97% (active)
- growth inhibition ([2]; at 50.0 µM): 71.5% (active)
- growth inhibition [3, 7]: 0%
- growth inhibition [3, 8]: 97% (active)
- growth inhibition ([3]; at 50.0 µM): 93.3% (active)
- growth inhibition [4, 7]: 8%
- growth inhibition [4, 8]: 96% (active)
- growth inhibition ([4]; at 50.0 µM): 25.8%
- growth inhibition [5, 7]: 13%
- growth inhibition [5, 8]: 98% (active)
- growth inhibition ([5]; at 50.0 µM): 71.1% (active)
- growth inhibition [6, 7]: 16%
- growth inhibition [6, 8]: 98% (active)
- growth inhibition ([6]; at 50.0 µM): 94.5% (active)

Compound: CN(C)CCC1(C2=CCCC2)CC/C(=C\c2ccccc2Cl)C1=O (configuration not stated)
- growth inhibition [1, 7]: -1%
- growth inhibition [1, 8]: 60%
- growth inhibition ([1]; at 50.0 µM): 69.3%
- growth inhibition [2, 7]: -18%
- growth inhibition [2, 8]: 28%
- growth inhibition ([2]; at 50.0 µM): 22.6%
- growth inhibition [3, 7]: 0%
- growth inhibition [3, 8]: 62%
- growth inhibition ([3]; at 50.0 µM): 42.4%
- growth inhibition [4, 7]: -10%
- growth inhibition [4, 8]: 51%
- growth inhibition ([4]; at 50.0 µM): 73% (active)
- growth inhibition [5, 7]: 19%
- growth inhibition [5, 8]: 76% (active)
- growth inhibition ([5]; at 50.0 µM): 36.5%
- growth inhibition [6, 7]: 4%
- growth inhibition [6, 8]: 92% (active)
- growth inhibition ([6]; at 50.0 µM): 87.8% (active)

Compound: COc1cc(OC)cc(C2OC3=C(Nc4ccc([N+](=O)[O-])cc4N3)C2=O)c1 (configuration not stated)
- growth inhibition [1, 7]: 2%
- growth inhibition [1, 8]: 60%
- growth inhibition ([1]; at 50.0 µM): 86.8% (active)
- growth inhibition [2, 7]: 10%
- growth inhibition [2, 8]: 40%
- growth inhibition ([2]; at 50.0 µM): 59.8%
- growth inhibition [3, 7]: 30%
- growth inhibition [3, 8]: 50%
- growth inhibition ([3]; at 50.0 µM): 81.1% (active)
- growth inhibition [4, 7]: 11%
- growth inhibition [4, 8]: 29%
- growth inhibition ([4]; at 50.0 µM): 57%
- growth inhibition [5, 7]: 24%
- growth inhibition [5, 8]: 16%
- growth inhibition ([5]; at 50.0 µM): 51.2%
- growth inhibition [6, 7]: -4%
- growth inhibition [6, 8]: 49%
- growth inhibition ([6]; at 50.0 µM): 82.4% (active)

Compound: Cc1c2ccncc2cc2c3ccccc3n(C)c12
- growth inhibition [1, 7]: -23%
- growth inhibition [1, 8]: 97% (active)
- growth inhibition ([1]; at 50.0 µM): 99% (active)
- growth inhibition [2, 7]: -58%
- growth inhibition [2, 8]: 97% (active)
- growth inhibition ([2]; at 50.0 µM): 98.7% (active)
- growth inhibition [3, 7]: -45%
- growth inhibition [3, 8]: 97% (active)
- growth inhibition ([3]; at 50.0 µM): 98.7% (active)
- growth inhibition [4, 7]: -50%
- growth inhibition [4, 8]: 98% (active)
- growth inhibition ([4]; at 50.0 µM): 98.2% (active)
- growth inhibition [5, 7]: -63%
- growth inhibition [5, 8]: 98% (active)
- growth inhibition ([5]; at 50.0 µM): 98.8% (active)
- growth inhibition [6, 7]: -95%
- growth inhibition [6, 8]: 97% (active)
- growth inhibition ([6]; at 50.0 µM): 99.2% (active)

Compound: O=C1C(=O)N(c2cc(Cl)ccc2Cl)C(=O)C(=O)C1c1nc2ccccc2o1
- growth inhibition [1, 7]: 4%
- growth inhibition [1, 8]: 4%
- growth inhibition ([1]; at 50.0 µM): 53.2%
- growth inhibition [2, 7]: 15%
- growth inhibition [2, 8]: 15%
- growth inhibition ([2]; at 50.0 µM): 37.9%
- growth inhibition [3, 7]: 22%
- growth inhibition [3, 8]: 22%
- growth inhibition ([3]; at 50.0 µM): 36.8%
- growth inhibition [4, 7]: 10%
- growth inhibition [4, 8]: 10%
- growth inhibition ([4]; at 50.0 µM): 81.2% (active)
- growth inhibition [5, 7]: 2%
- growth inhibition [5, 8]: 2%
- growth inhibition ([5]; at 50.0 µM): 57.1%
- growth inhibition [6, 7]: 12%
- growth inhibition [6, 8]: 12%
- growth inhibition ([6]; at 50.0 µM): 31.9%

Compound: CCCc1cc(=O)oc2c3c(c4c(c12)OC(C)(C)C=C4)O[C@@H](C)[C@H](C)[C@H]3O
- growth inhibition [1, 7]: -1%
- growth inhibition [1, 8]: 91% (active)
- growth inhibition ([1]; at 50.0 µM): 96.7% (active)
- growth inhibition [2, 7]: 0%
- growth inhibition [2, 8]: 94% (active)
- growth inhibition ([2]; at 50.0 µM): 94.8% (active)
- growth inhibition [3, 7]: 11%
- growth inhibition [3, 8]: 95% (active)
- growth inhibition ([3]; at 50.0 µM): 51.8%
- growth inhibition [4, 7]: 2%
- growth inhibition [4, 8]: 93% (active)
- growth inhibition ([4]; at 50.0 µM): 92.4% (active)
- growth inhibition [5, 7]: -2%
- growth inhibition [5, 8]: 94% (active)
- growth inhibition ([5]; at 50.0 µM): 96.5% (active)
- growth inhibition [6, 7]: 1%
- growth inhibition [6, 8]: 93% (active)
- growth inhibition ([6]; at 50.0 µM): 95.1% (active)
